High-throughput results: PubChem BioAssay, The Scripps Research Institute Molecular Screening Center
Only some compounds are listed: those with a hit (about 1.1% of all), similar ones and a draw of the others.
GalR3 antagonist: antagonists of human GalR3 | inhibition, % at 3 µM | HEK293 GalR3-CNG cAMP membrane potential fluorescence; galR3 body fused to GalR1 C-terminus | actives 0.44% (n = 360,000) | O60755;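 active = inhibition above the screen-wide average plus 3 SD, cut at about 13% in these data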;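 note: forskolin and galanin both at EC90 stimulate the cells; cAMP rise reported by CNG channel membrane potential dye signal; 0% = forskolin plus galanin with DMSO and 100% = forskolin alone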
SRC2 inh: inhibits human steroid receptor coactivator 2. inhibition, % at 9 µM. AID 651957. Q15596. actives 0.17% (n = 370,000). HEK293 GAL4-SRC2 luciferase reporter, luminescence;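 active = inhibition above the mean inhibition of all tested compounds plus 3 SD, set per campaign, cut at about 52% in these data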;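 note: 0% = DMSO treated cells and 100% = cells given Gossypol at 36 µM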
Target sequence (Q15596 whole entry, looked up, the tested form may be a part): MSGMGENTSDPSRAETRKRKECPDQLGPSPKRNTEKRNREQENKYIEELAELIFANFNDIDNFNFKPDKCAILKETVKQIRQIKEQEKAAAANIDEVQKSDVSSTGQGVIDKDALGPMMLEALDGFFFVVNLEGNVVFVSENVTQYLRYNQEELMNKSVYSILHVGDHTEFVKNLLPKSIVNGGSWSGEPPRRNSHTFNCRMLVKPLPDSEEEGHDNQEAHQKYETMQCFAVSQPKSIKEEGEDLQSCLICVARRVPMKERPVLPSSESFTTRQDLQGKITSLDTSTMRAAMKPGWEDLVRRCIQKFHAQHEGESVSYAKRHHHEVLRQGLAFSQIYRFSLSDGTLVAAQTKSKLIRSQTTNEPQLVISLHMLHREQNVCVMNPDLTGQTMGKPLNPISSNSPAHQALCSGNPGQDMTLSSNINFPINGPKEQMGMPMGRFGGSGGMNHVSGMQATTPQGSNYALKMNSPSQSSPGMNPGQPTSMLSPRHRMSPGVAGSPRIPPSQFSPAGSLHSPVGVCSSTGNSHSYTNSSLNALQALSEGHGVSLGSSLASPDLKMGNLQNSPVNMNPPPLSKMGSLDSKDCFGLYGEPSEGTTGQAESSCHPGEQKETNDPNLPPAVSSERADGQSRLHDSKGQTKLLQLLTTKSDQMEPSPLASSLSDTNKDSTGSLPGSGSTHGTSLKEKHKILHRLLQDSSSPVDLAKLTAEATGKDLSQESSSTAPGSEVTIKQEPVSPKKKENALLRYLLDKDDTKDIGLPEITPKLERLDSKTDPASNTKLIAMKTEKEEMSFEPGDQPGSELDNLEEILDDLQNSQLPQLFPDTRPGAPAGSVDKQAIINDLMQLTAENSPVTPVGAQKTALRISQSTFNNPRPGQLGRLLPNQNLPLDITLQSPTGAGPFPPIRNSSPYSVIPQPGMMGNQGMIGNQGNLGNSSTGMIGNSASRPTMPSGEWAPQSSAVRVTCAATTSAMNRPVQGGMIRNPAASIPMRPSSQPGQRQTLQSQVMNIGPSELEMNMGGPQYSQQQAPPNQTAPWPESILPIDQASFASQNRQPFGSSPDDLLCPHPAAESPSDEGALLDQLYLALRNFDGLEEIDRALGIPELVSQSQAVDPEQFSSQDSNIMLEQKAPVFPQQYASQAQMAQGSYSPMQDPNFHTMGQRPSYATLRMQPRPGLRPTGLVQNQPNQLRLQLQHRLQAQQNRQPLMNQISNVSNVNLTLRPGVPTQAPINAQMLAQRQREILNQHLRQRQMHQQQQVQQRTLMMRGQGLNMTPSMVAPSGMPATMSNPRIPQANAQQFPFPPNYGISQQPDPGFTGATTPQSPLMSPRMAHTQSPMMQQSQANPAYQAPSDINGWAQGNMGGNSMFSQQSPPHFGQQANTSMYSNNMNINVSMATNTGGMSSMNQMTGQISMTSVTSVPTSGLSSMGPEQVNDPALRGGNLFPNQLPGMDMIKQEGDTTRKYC
NCOA1 inh: human NCOA1 inhibition; Q15788; HEK293 GAL4-SRC1 luciferase reporter, luminescence; inhibition, % at 3.6 µM; actives 0.12% (n = 360,000); AID 588354;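 active = inhibition above the campaign mean plus 3 SD, with each screening campaign given its own cutoff, cut at about 60% in these data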;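 note: 0% = DMSO treated cells and 100% = gossypol at 36 µM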
SRC3 inh: inhibits human SRC3 coactivator; Q9Y6Q9; HEK293 GAL4-SRC3 luciferase reporter, luminescence; inhibition, % at 3.6 µM; actives 0.17% (n = 360,000);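 active = inhibition above a per-campaign cutoff, the mean of all compounds plus 3 SD, cut at about 60% in these data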;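 note: 0% = DMSO-treated cells and 100% = gossypol-treated cells at 36 µM; higher means less SRC3-driven luciferase light from the GAL4 reporter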
LRH-1 inv ag: inverse agonists of human LRH-1 (NR5A2); inhibition, % at 3.6 µM; AID 602396; O00482; HEK293T StAR-luciferase reporter, LRH-1 transfected, 24 h; actives 0.13% (n = 360,000);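 active = inhibition above the mean inhibition of all tested compounds plus 3 SD, cut at about 73% in these data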;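 note: 0% = DMSO wells and 100% = reporter-only cells lacking LRH-1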
NR2F2 inh: NR2F2 (human) inhibition, primary screen | P24468 | HEK293T NGFI-A luciferase reporter, luminescence | inhibition, % at 8.6 µM | actives 0.7% (n = 370,000);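 active = inhibition above a per-plate cutoff, mean inhibition of test wells between control levels plus 3 SD, cut at about 38% in these data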;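 note: cells cotransfected with COUP-TFII expression vector driving the NGFI-A reporter; 0% = median of COUP-TF2 test wells and 100% = reporter-only cells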
Gal4-VP16 ctr: VP16 inhibition counter-screen for COUP-TFII. shares compounds with NR2F2 inh. HEK293 Gal4-VP16 luciferase reporter, luminescence. inhibition, % at 8.5 µM. actives 25% (n = 2,500); in the data active = inhibition above about 13%
COUP-TFII conf: confirmation of human COUP-TFII (NR2F2) inhibitors; shares compounds with NR2F2 inh; HEK293 NGFI-A luciferase reporter, luminescence; inhibition, % at 8.5 µM; actives 45% (n = 2,500);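 active = mean inhibition over three repeats above a set limit taken from the earlier primary screen, cut at about 38% in these data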;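 note: 100% = cells given the luciferase reporter alone without the COUP-TF2 vector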
* hit, by the source's call.

For Cc1cccc(NC(=O)C(C)C(=O)c2ccccc2)c1 (stereo not drawn) the results were GalR3 antagonist -10, SRC2 inh 15, NCOA1 inh 10, SRC3 inh 1, LRH-1 inv ag 2 and NR2F2 inh -4.
`CN(Cc1ccc(F)cc1)C(=O)c1cccc(S(=O)(=O)NCc2ccccc2)c1` gave GalR3 antagonist -3, SRC2 inh -18, NCOA1 inh 3, SRC3 inh -10, LRH-1 inv ag 5 and NR2F2 inh 11.
`COC(=O)[C@H](CC(C)C)N(CCCc1cn(Cc2ccccc2)nn1)S(=O)(=O)c1ccccc1Br` gave SRC2 inh 12 and NR2F2 inh 3.
For COc1ccc(NC(=O)NNC(=O)CCn2nc(C)c([N+](=O)[O-])c2C)cc1OC the results were SRC2 inh -3 and NR2F2 inh -18.
For CCCN1CCS(=O)(=O)N(Cc2cn(Cc3ccc(Cl)cc3)nn2)C(C(=O)OC)C1 (stereo not drawn) the results were SRC2 inh -5 and NR2F2 inh -5.
O=C(CCCN1C(=O)/C(=C/c2ccccc2Cl)SC1=S)NNC(=O)c1ccccc1Cl was read as GalR3 antagonist -6, SRC2 inh 83*, NCOA1 inh 52, SRC3 inh 60, LRH-1 inv ag 46, NR2F2 inh 69*, Gal4-VP16 ctr 69* and COUP-TFII conf 71*.
c1ccc(CN2CCN(c3ncnc4sccc34)CC2)cc1 was read as NR2F2 inh 71*, Gal4-VP16 ctr 0 and COUP-TFII conf 50*.
`N=c1ccn(CC(=O)c2ccc(-c3ccccc3)cc2)cc1` gave GalR3 antagonist -4, SRC2 inh -10, NCOA1 inh 32, SRC3 inh 73*, LRH-1 inv ag 59, NR2F2 inh 58*, Gal4-VP16 ctr 13 and COUP-TFII conf 54*.
For Cc1ccc(N2CC(C(=O)Nc3cccc(S(=O)(=O)N4CCOCC4)c3)CC2=O)cc1 (stereo not drawn) the results were GalR3 antagonist -4, SRC2 inh 14, NCOA1 inh -23, SRC3 inh 4, LRH-1 inv ag 12 and NR2F2 inh -2.
For O=C(CN1C(=O)c2ccccc2S1(=O)=O)c1ccc(F)cc1 the results were GalR3 antagonist 0, SRC2 inh 32, NCOA1 inh 14, SRC3 inh 46, LRH-1 inv ag -16, NR2F2 inh 40*, Gal4-VP16 ctr -23 and COUP-TFII conf 14.
`NC(=O)C1CCN(c2nc(-c3ccc4c(c3)OCCCO4)cs2)CC1` gave NR2F2 inh -59.
CC1(C)CC(N2CCCC2)=CC(=[N+]2CCCCCC2)C1 was read as GalR3 antagonist 55*, SRC2 inh 13, NCOA1 inh 35, SRC3 inh 38, LRH-1 inv ag 69, NR2F2 inh 60*, Gal4-VP16 ctr 14* and COUP-TFII conf 58*.
For Cc1cc(C2=NNC(=NC3CC3)SC2)c(C)n1Cc1ccco1 the results were GalR3 antagonist 1, SRC2 inh 83*, NCOA1 inh 76*, SRC3 inh 83*, LRH-1 inv ag 76*, NR2F2 inh 89*, Gal4-VP16 ctr 77* and COUP-TFII conf 103*.
`O=C(NC1CCCCN(Cc2ccc(Cl)cc2)C1=O)c1ccc(COc2ccccc2)cc1` (stereo not drawn) gave SRC2 inh 29, NR2F2 inh 53*, Gal4-VP16 ctr -1 and COUP-TFII conf 12.
Screening Cc1cccc(-c2noc(CCCC(=O)Nc3cccnc3)n2)c1 returned GalR3 antagonist -7, SRC2 inh -3, NCOA1 inh -1, SRC3 inh 6, LRH-1 inv ag -12 and NR2F2 inh 4.
